Measured values taken from PubChem BioAssay (NCI).
About 79,000 compounds went through this panel and 15% of them were active in at least one assay; those are over-represented in the sample as a whole. Cut-off read from the data, not from the text of the source: active = growth inhibition above about 70%; inactive = the rest.

Tests used:
[1] = NCI Yeast Anticancer Drug Screen. Data for the rad50 strain (AID 155);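 note: 0% = growth of vehicle-only cultures of the same strain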; conditions: S. cerevisiae rad50 strain growth inhibition; at 50.0 µM; stronger effect = higher value
Outline: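 Compounds were tested on a yeast strain with an engineered DNA damage repair alteration; the reported value is growth inhibition normalised to vehicle treatment.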

[2] = NCI Yeast Anticancer Drug Screen. Data for the mec2-1 strain (AID 157); conditions: S. cerevisiae mec2-1 strain, at 50.0 µM, stronger effect = higher value
Outline: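 Readout is yeast growth inhibition, normalised to vehicle-treated controls, in the mec2-1 strain exposed to compound.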

[3] = NCI Yeast Anticancer Drug Screen. Data for the sgs1 mgt1 strain (AID 161);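 note: 0% = growth of cultures given vehicle only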; conditions: S. cerevisiae sgs1 mgt1 strain, at 50.0 µM, stronger effect = higher value
Outline: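 Yeast cells carrying a defined DNA-repair defect were exposed to test compounds. Growth inhibition was measured relative to vehicle-treated controls.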

[4] = NCI Yeast Anticancer Drug Screen. Data for the cln2 rad14 strain (AID 165);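 note: 0% = growth equal to vehicle treated cultures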; conditions: S. cerevisiae cln2 rad14 strain, at 50.0 µM, stronger effect = higher value
Outline: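 Relative to vehicle controls, growth inhibition of compound-treated cln2 rad14 yeast was recorded.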

[5] = NCI Yeast Anticancer Drug Screen. Data for the bub3 strain (AID 167); conditions: S. cerevisiae bub3 mutant strain, at 50.0 µM, stronger effect = higher value
Outline: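 Growth of a checkpoint-deficient yeast mutant is measured after compound exposure. Values represent inhibition relative to vehicle.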

[6] = NCI Yeast Anticancer Drug Screen. Data for the mlh1 rad18 strain (AID 175); conditions: S. cerevisiae mlh1 rad18 strain growth inhibition; at 50.0 µM; stronger effect = higher value
Outline: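 Test agents were incubated with a yeast strain of defined genotype (DNA damage repair defect). Inhibition of growth was derived by comparison with vehicle-exposed cultures.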

Measured: growth inhibition

Cc1c(Cl)cccc1NC(=S)NC(=O)c1ccccc1
inactive: [1] 23.7% | [2] 28.2% | [3] 14.8% | [4] 0.4% | [5] 35.4% | [6] 18.1%

Clc1ccc(/C=C/c2ccccn2)cc1
inactive: [1] 21.1% | [2] 2.05% | [3] 9.3% | [4] -16.2% | [5] 7.5% | [6] 28.4%

O=C1NC(=O)C(c2ccccc2)O1 (stereo unspecified)
inactive: [1] -3.9% | [2] -12.1% | [3] 1.15% | [4] 14.7% | [5] 18.8% | [6] 10.8%

Cc1ccc(N2C(=O)c3cccc4c(N)c(S(=O)(=O)O)cc(c34)C2=O)cc1
inactive: [1] -33.5% | [2] -18.2% | [3] -24.7% | [4] -6.8% | [5] -13.7% | [6] -28.4%

CC(C)(N)CO[C@H]1C[C@H]2CC[C@@]1(C)C2(C)C
inactive: [1] 11.8% | [2] -5.7% | [3] 2.4% | [4] -26.4% | [5] 10.2% | [6] -6.15%

CC(CO)(CO)C(=O)O
inactive: [1] 4.35% | [2] -31.4% | [3] -11.6% | [4] 21.3% | [5] -14% | [6] 10.1%

COC(=O)c1cccc([N+](=O)[O-])c1
inactive: [1] -11.3% | [2] -5.7% | [3] -4.7% | [4] -31.3% | [5] -0.4% | [6] -9.9%

C/C=C/C1OCC(CC)C(CCC)O1 (stereo unspecified)
inactive: [1] 36% | [2] 11.2% | [3] 1.85% | [4] -36.8% | [5] -17.9% | [6] -1.15%

CCNC(=O)Oc1ccc[nH]c1=O
inactive: [1] -7.65% | [2] -10.8% | [3] -1.1% | [4] -15.9% | [5] -2.2% | [6] -47.8%

O=C(NC(=S)N1CC=CCC1)c1ccccc1
inactive: [1] 13.5% | [2] 16.7% | [3] 26.4% | [4] -1.95% | [5] 45.5% | [6] 21.3%

O=C(Nc1ccc([N+](=O)[O-])cc1)C(=O)Nc1ccc([N+](=O)[O-])cc1
inactive: [1] -8.7% | [2] -24.2% | [3] 11.6% | [4] -7.55% | [5] 3.1% | [6] 5.3%

NNc1ncnc2nc[nH]c12
inactive: [1] -20.4% | [2] -9.65% | [3] -14.3% | [4] -44.7% | [5] -15.9% | [6] -19.4%

CC1(C)C2CCC1(C)C1(C2)OCCS1 (stereo unspecified)
inactive: [1] 24.8% | [2] -5.25% | [3] 1% | [4] 11.2% | [5] 1.05% | [6] -7.65%

O=C(NCCc1ccccc1)/C(=C\c1ccc(Cl)cc1Cl)NC(=O)c1ccccc1
inactive: [1] 1.65% | [2] -6.15% | [3] 1.85% | [4] -5.95% | [5] 4.35% | [6] 13.9%

CCOc1ccncc1[N+](=O)[O-]
inactive: [1] 5.5% | [2] 13.1% | [3] 3.25% | [4] -7% | [5] 10.1% | [6] 5%

O=C(NCc1ccccc1)/C(=C/c1ccccc1)NC(=O)c1ccccc1
inactive: [1] -33.1% | [2] -31.4% | [3] -33.9% | [4] -7.2% | [5] -12.3% | [6] -42.5%

OC(CBr)CCBr (stereo unspecified)
inactive: [1] -28.7% | [2] -31.1% | [3] -39.6% | [4] 3.45% | [5] -32.1% | [6] -32%

Oc1ccc(N=Cc2ccc(OCc3ccccc3)cc2)cc1
inactive: [1] 2.5% | [2] -29.9% | [3] 15.2% | [4] 0.25% | [5] 2.55% | [6] -4.1%

Nc1ccc(F)cc1F
inactive: [1] 6% | [2] -2.25% | [3] -3.7% | [4] -27.1% | [5] 18.1% | [6] 7.35%

CCOC(=O)c1ccc(C(C)(C)C)cc1
inactive: [1] 20.4% | [2] -6.65% | [3] 2.5% | [4] -45.5% | [5] 0.4% | [6] 6.5%

CCOC(=O)c1cc(C)[nH]c(=O)c1C#N
inactive: [1] -12.2% | [2] -3.1% | [3] -5.1% | [4] -5.1% | [5] 4.55% | [6] 2.65%

CC1CC2C3CCC4=CC(=O)CCC4(C)C3CCC2(C)C1(O)C(=O)CO (stereo unspecified)
inactive: [1] 2% | [2] -0.8% | [3] 9.1% | [4] -44% | [5] -14.3% | [6] -0.55%

CC(=O)Nc1ccc(O)c(C)c1
inactive: [1] 10.8% | [2] 3.35% | [3] -25.8% | [4] -21.8% | [5] -14.8% | [6] -1.1%

CCCCCCCCCCCCCCCCCC(=O)NCCNC(=O)CCCCCCCCCCCCCCCCC
inactive: [1] -5.7% | [2] -27.6% | [3] -1.15% | [4] 20.6% | [5] 1.5% | [6] -4.25%

N#Cc1ccc(OC(=O)Nc2c(Cl)cc(Cl)cc2Cl)cc1
inactive: [1] -10.2% | [2] -14.7% | [3] 15.4% | [4] 23.2% | [5] 30.4% | [6] 9.95%

Nc1nc(N)nc(N2CCCCC2)n1
inactive: [1] -23.3% | [2] -5.75% | [3] -16.4% | [4] -41.2% | [5] -4.25% | [6] -19.9%

CCNc1ccc2ccccc2c1N=Nc1ccc(N=Nc2ccccc2)cc1
inactive: [1] -12.4% | [2] -30% | [3] 11.5% | [4] 9.75% | [5] -12.7% | [6] -8.55%

CN(CCCN(C)CCC1CCCCC1)CCC1CCCCC1
inactive: [1] 11.2% | [2] -1.05% | [3] 0.1% | [4] 54.8% | [5] 2.15% | [6] 7.7%

S=C(Sc1ccc(Cl)cc1)Sc1ccc(Cl)cc1
inactive: [1] 46.5% | [2] 19.9% | [3] 54% | [4] 23.1% | [5] 29.6% | [6] 24.1%

O=C(O)CC1=CCCCC1
inactive: [1] 23.4% | [2] -21.6% | [3] 0.9% | [4] 10.2% | [5] -4.65% | [6] 6.9%

C=CCC(O)C=C (stereo unspecified)
inactive: [1] 10.3% | [2] -14.9% | [3] 5.4% | [4] -0.8% | [5] -5.35% | [6] 12.4%

CC(=O)N=c1ccc2nc3c(cc(N)c4ccccc43)oc-2c1
inactive: [1] 25.4% | [2] 13.2% | [3] 27.6% | [4] 20.9% | [5] 40.5% | [6] 33.8%

O=C(NCc1ccco1)Nc1cccc2c(NC(=O)NCc3ccco3)cccc12
inactive: [1] 2.15% | [2] -13.5% | [3] 2.6% | [4] 25.8% | [5] 2.05% | [6] 4.85%

Ic1cccs1
inactive: [1] 34.9% | [2] -3.05% | [3] 6.65% | [4] -6.75% | [5] -4.3% | [6] 11.8%

CCOC(=O)CO
inactive: [1] 26% | [2] 6.85% | [3] -13.4% | [4] 0.3% | [5] 17.2% | [6] 18.9%

CCOP(=O)(OCC)/C(=C\N1C(=O)CC(=O)NC1=S)C(=O)OC
inactive: [1] -29.9% | [2] -31.4% | [3] -18.9% | [4] 7.6% | [5] -6.45% | [6] -5.55%

Nc1ccccc1SC1CC(=O)N(c2ccc(Cl)c(Cl)c2)C1=O (stereo unspecified)
inactive: [1] -2.05% | [2] -21.6% | [3] 4.7% | [4] -15.9% | [5] 1.15% | [6] -5.4%

CCCNS(=O)(=O)c1ccc(Cl)cc1
inactive: [1] 20.1% | [2] -2.9% | [3] -0.45% | [4] 1.55% | [5] -4.75% | [6] -3.7%

C[C@H](CCC[C@H](C)OS(=O)(=O)c1ccccc1)OS(=O)(=O)c1ccccc1
inactive: [1] 9.3% | [2] -3.9% | [3] 5.85% | [4] 4.55% | [5] -8.15% | [6] -16.6%

OCC1CCC(O)C(CO)N1 (stereo unspecified)
inactive: [1] -6.65% | [2] -29.6% | [3] -22.7% | [4] 8.85% | [5] -16.2% | [6] -15.8%

CCOC(=O)c1ccc(Nc2sc(C(=O)c3ccc(Br)cc3)c(N)c2C#N)cc1
inactive: [1] -9.4% | [2] -23.6% | [3] 12.6% | [4] 20.3% | [5] -3.6% | [6] -2.05%
